For the assay, the target named is Eukaryotic translation initiation factor 4H (Homo sapiens) (UniProt Q15056). In words: eIF4H binding inhibition – biochemical, uHTS, fluorescence polarization, translation initiation inhibitor project, primary screen (AID 2012).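 Note: calls also rest on retests at 20 µM and on dose response follow-up.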 The conditions noted are these: eIF4H fluorescence polarization binding assay, stronger effect = higher value. On the technique in general: In fluorescence polarisation assays a small probe gives low polarisation when free and higher when bound to something large.

In all, about 290,000 compounds went through this assay and about 2,700 (0.93%) were called active. The rule behind the calls is not given here. The list comes from a sample in which actives are over-represented; it also holds similar structures and randomly drawn compounds.

In the case of `O=C1OC(/C=C/c2ccccc2)=NC/1=C/c1ccco1`, the inhibition (usually the relative decrease from the control value, in per cent) is, setting by setting: (at 35 µM) 76.9% (inactive); (confirmation average, at 20 µM) 4.3%.
On to `O=C(NC1CCC(O)CC1)c1ccccc1OCc1ccc(F)cc1` (centres undefined), for which the inhibition (at 35 µM) was 4.1% (inactive).
Consider `Cc1cc(/C=C2\SC(=O)N(C)C2=O)c(C)n1-c1cccc(C(=O)O)c1`, for which, under “at 35 µM”, the inhibition was 89.5% (active).
The same measure, in the same setting: then `Cc1ccsc1-c1cc(C(=O)O)c2c(ccc3ccccc32)n1`, with 30.1% (inactive); and `Cc1ccc(CN2CCNC(=O)C2CC(=O)NCc2csc(C(C)C)n2)cc1` (centres undefined), with -5.6% (inactive).
`NC(=O)c1ccc(Nc2ccc3nonc3c2[N+](=O)[O-])cc1`: the inhibition (at 35 µM) was -14.2% (inactive).
For `COC(=O)c1ccc(C(=O)NC2CC(C)(C)Cc3c2cnn3-c2ccc(F)cc2)nc1` (centres undefined), for the setting “at 35 µM”, the inhibition is -3.4% (inactive).
With `O=C(N/N=C/c1ccc([N+](=O)[O-])o1)c1cccc(S(=O)(=O)N2CCOCC2)c1`, the inhibition is, setting by setting: (at 35 µM) 52% (active); (confirmation average, at 20 µM) 78.6%.
Regarding `CN1CN(C)c2ccc([N+](=O)[O-])c3cccc1c23`, under “at 35 µM”, the inhibition is 2.5% (inactive).
Turning to `COc1ccc(-c2cc(C(=O)N(C)Cc3ccc(OC)c(OC)c3OC)c3ccccc3n2)cc1OC`, the inhibition (at 35 µM) was 10.7% (inactive).
As for `COC(OC)c1ccnc(SCc2ccccc2Cl)n1`, the inhibition (at 35 µM) was 2% (inactive).
With `CCOc1ccc(NC(=O)CC(Cc2ccc(Cl)cc2)C(=O)O)cc1` (centres undefined), the inhibition (at 35 µM) was -6.5% (inactive).
On to `Cc1ccc(NC(=O)CCN2C(=O)c3ccccc3C2=O)cc1C`, for which the inhibition (at 35 µM) is -6.5% (inactive).
In the case of `CCNCc1cc2cc(C)ccc2[nH]c1=O`, the inhibition (at 35 µM) was 24% (inactive).
With `Cn1c(=O)n(Cc2ccco2)c(=N)c2c3c(sc21)CCCC3`, the inhibition (at 35 µM) is -14.4% (inactive).
With `O=C1CCCC2=C1C(c1cccs1)CC(=O)N2c1ccc(F)cc1` (centres undefined), the inhibition (at 35 µM) is -3.5% (inactive).
`CSc1nnc(SCc2nc3sc(C(=O)O)c(C)c3c(=O)[nH]2)s1`: the inhibition (at 35 µM) was 86.3% (active).
Turning to `CCOc1ccc(OCC(=O)Nc2c3c(nn2C(C)(C)C)CS(=O)(=O)C3)cc1`, the inhibition (at 35 µM) is -13.7% (inactive).
For `Fc1ccccc1N=C1Nc2cccc3cccc1c23`, the inhibition (at 35 µM) is -3.8% (inactive).
The same measure, in the same setting: for `COc1ccc(Br)cc1/C=N/NC(=O)c1cccc(S(=O)(=O)N2CCOCC2)c1` the value was -3.8% (inactive).
`CCCCc1ccc(NC(=O)NCc2cccnc2)cc1`: the inhibition (at 35 µM) is -1.5% (inactive).
As to `O=C(CN(C(=O)CCC(=O)Nc1nccs1)c1ccc(F)cc1)NCc1ccc2c(c1)OCO2`, the inhibition (at 35 µM) is -1.4% (inactive).
As to `COC(=O)CCCC1=CC2=CC(=O)C(C)(OC(=O)c3cccs3)C(=O)C2=CN1CC1CC1` (centres undefined), under “at 35 µM”, the inhibition is 45.8% (inactive).
For `CCCCSCCCNC(=O)C1CCC(CNS(=O)(=O)c2ccc(NC(C)=O)cc2)CC1` (centres undefined), for the setting “at 35 µM”, the inhibition was 2.4% (inactive).
Turning to `CCOc1ccc(N(CC(=O)NCC2CCCO2)S(=O)(=O)c2ccc(C)cc2)cc1` (centres undefined), the inhibition (at 35 µM) was 11.5% (inactive).
`O=C1CCCC(O)=C1N=Nc1ccc2ncsc2c1`: the inhibition (at 35 µM) is 69.2% (active) and the inhibition (confirmation average, at 20 µM) was found to be 94.3%.
On to `COc1ccccc1N1CCN(S(=O)(=O)c2ccc(Cl)cc2)CC1`, for which the inhibition (at 35 µM) was -8.3% (inactive).
As for `CCN1CCN(CCNC(=O)c2ccc(/C=C3/Sc4ccccc4N(Cc4cccc(C)c4)C3=O)cc2)CC1`, the inhibition is -0.9% (active) (at 35 µM) and 95.1% (confirmation average, at 20 µM).
Consider `COC(=O)c1cnn2c(C(F)(F)F)cc(-c3ccco3)nc12`, for which the inhibition (at 35 µM) is -0.4% (inactive).
Same read-out and setting: for `CC(NC(=O)Cn1cc(C(F)(F)F)cc(Cl)c1=O)c1ccccc1` (centres undefined) the value was 4.6% (inactive); for `CCOc1ccc(C(=O)Nc2c3c(nn2-c2ccccc2)CS(=O)(=O)C3)cc1`, -1.2% (inactive).
For `COc1cccc(NC(=O)C2CCCN(c3ncnc4c3nc3n4CCCCC3)C2)c1` (centres undefined), the inhibition (at 35 µM) was 2.9% (inactive).
Turning to `CC(c1ccccn1)N(C)C(=O)c1ccc2nc(Cc3cccc(Cl)c3)oc2c1` (centres undefined), the inhibition (at 35 µM) is -0.5% (inactive).
Turning to `COc1ccc(-n2c(-c3ccc(OC)c(OC)c3)n[nH]c2=S)cc1`, the inhibition (at 35 µM) was 7.7% (inactive).
Regarding `Cn1cccc1/C=C1\SC(=O)N(CC(=O)Nc2ccc(F)cc2)C1=O`, the inhibition (at 35 µM) is 1.6% (inactive).
Consider `CS(=O)(=O)c1sc2nc(-c3ccccc3)cc(-c3ccccc3)c2c1N`, for which the inhibition (at 35 µM) is 98.5% (active).
On the same count and under the same terms, for `O=C(NCc1ccccn1)c1cc(-c2ccccc2Cl)on1` the value was -3.2% (inactive); for `CC(CC(=O)N1CCN(S(=O)(=O)c2ccccc2)CC1)n1cncn1` (centres undefined), -2.7% (inactive).
With `Cc1ccnc2nc(C(=O)Nc3nnc(-c4ccccc4)o3)nn12`, the inhibition runs as follows: (at 35 µM) 79.8% (active); (confirmation average, at 20 µM) 77.1%.
On to `O=C(NCCCn1ccnc1)C(=O)NCC1OCCN1S(=O)(=O)c1cc(F)ccc1F` (centres undefined), for which the inhibition (at 35 µM) was 86.5% (active).
With `COc1ccc(-c2noc(CNC(=O)C(C)Oc3ccccc3)n2)cc1` (centres undefined), where the note is “at 35 µM”, the inhibition was -4.8% (inactive).
Consider `COc1ccccc1C(=O)N/C(=C/c1ccco1)C(=O)Nc1ccc(C(=O)O)cc1`, for which the inhibition is 59.8% (active) (at 35 µM) and 65.3% (confirmation average, at 20 µM).
For `Brc1ccc(CSc2ccc(-c3ccco3)nn2)cc1` the same measures were 61% (inactive) and -1.3%.
Take `CCc1nc2cccnc2n1-c1ccc(C(=O)O)cc1`: the inhibition was 91.6% (active) (at 35 µM) and 89.8% (confirmation average, at 20 µM).
`COc1cccc(NC(=S)NCc2ccco2)c1`: where the note is “at 35 µM”, the inhibition was 22.2% (inactive).
On the same count and under the same terms, for `CCN(C(=O)C1CCCN(c2nc(-c3ccc(OC)cc3)no2)C1)c1ccc(OC)cc1` (centres undefined) the value was -11.8% (inactive).

These data come from PubChem BioAssay AID2012 (Sanford-Burnham Center for Chemical Genomics, 2009).
